# Activity calls are given as the source filed them. The call rests on the fitted dose curve; in most records, active means well fitted curve in the direction sought with a large enough effect; inconclusive means small, poorly fitted or top-dose-only effect, or another doubt; inactive means no such curve, though single readings can be large or run the other way.
# Molecular target: Galactokinase (Homo sapiens) (UniProt P51570)
# Experiment: qHTS Validation Assay for Inhibitors of Human Galactokinase (GALK) (AID 493189)
# Details: purified human GALK enzyme activity, qHTS 7-point titration; series mostly up to 57.5 µM
# From the text: NIH Molecular Libraries Probe Production Centers Network [MLPCN]
# NIH Chemical Genomics Center [NCGC]
# Assay Submitter (PI): Kent Lai (University of Utah School of Medicine, 50 N Mario Capecchi Drive, Salt Lake City, UT 84132)
# Inherited deficiency of galactose-1-phosphate uridyltransferase (GALT) can result in a potentially lethal disorder called Classic Galactosemia (OMIM 230400). Several lines of evidence indicate that an elevated level of galactose-1-phosphate (gal-1-p), the product of galactokinase (GALK), is a major, if not sole, pathogenic mechanism in patients with classic galactosemia. Therefore, finding inhibitors of GALK is a potential novel therapy for this inherent metabolic disease and is the long term goal of this project.
# GALK (provided by the assay submitter) was assayed using ATP and D-(+)-Galactose (Sigma-Aldrich cat# G0750) as substrates. Promega Kinase-Glo Plus (cat# V3774) technology was used to detect the residual ATP following kinetic reaction. Briefly, the Kinase-Glo Plus contains Ultra-Glo [2] luciferase and D-luciferin which generates a bioluminescence signal from the remaining ATP.
# NCGC Assay Protocol Summary:
# Three uL/well of ATP-buffer solution (35 uM ATP, 20mM HEPES pH8.0, 5 mM MgCl2, 60 mM NaCl, 1 mM DTT, 0.01% BSA final concentration) was dispensed into 1536-well, assay plates (Greiner, solid white medium-binding plates) with Aurora Discovery BioRAPTR Flying Reagent Dispenser (FRD; Beckton-Dickenson). Compound solution (23 nL) was transferred to the assay plate using the Kalypsys 1536-pin tool. One uL/well GALK-galactose solution (5 nM GALK, 100 uM galactose, 20 mM HEPES pH8.0, 5 mM MgCl2, 60 mM NaCl, 1 mM DTT, 0.01% BSA final concentration) was then added using the FRD yielding a total kinase reaction volume of 4 uL/ well. After 1 hour of room temperature incubation, 4 uL Kinase-Glo Plus reagent was added for a final assay volume of 8 uL/ well. Luminescence was detected with the ViewLux plate reader (Perkin Elmer, Waltham, MA) after 10 min incubation using a 1 sec exposure time and 2x binning.
# Sequence of Galactokinase (Homo sapiens) (P51570 whole entry, looked up): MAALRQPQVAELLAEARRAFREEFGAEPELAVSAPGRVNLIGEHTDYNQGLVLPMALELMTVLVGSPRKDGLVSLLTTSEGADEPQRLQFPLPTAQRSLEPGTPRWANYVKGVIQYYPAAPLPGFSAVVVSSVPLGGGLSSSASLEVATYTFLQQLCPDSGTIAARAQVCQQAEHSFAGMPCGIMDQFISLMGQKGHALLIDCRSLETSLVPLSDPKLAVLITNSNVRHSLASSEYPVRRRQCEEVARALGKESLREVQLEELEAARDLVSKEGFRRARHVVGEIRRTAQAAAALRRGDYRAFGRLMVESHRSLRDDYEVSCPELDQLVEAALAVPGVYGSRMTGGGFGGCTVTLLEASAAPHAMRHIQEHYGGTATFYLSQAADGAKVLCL
row,Compound,outcome
1,Cc1cccc(C#Cc2ccccc2)n1,inactive
2,O=c1ccc2ccc(O)c(O)c2o1,inactive
3,NCCCCNCCCN,inactive
4,Cc1nc2n(c(=O)c1CCN1CCC(c3noc4cc(F)ccc34)CC1)CCCC2,inactive
5,CC(=O)O[C@H]1C(=O)[C@@]2(C)C([C@H](OC(=O)c3ccccc3)[C@]3(O)C[C@H](OC(=O)[C@H](O)[C@@H](NC(=O)c4ccccc4)c4ccccc4)C(C)=C1C3(C)C)[C@]1(OC(C)=O)CO[C@@H]1C[C@@H]2O (stereo not given in full),inactive
6,CC1(C)C(=O)N(CCN2CCC(C(=O)c3ccc(F)cc3)CC2)c2ccccc21,inactive
7,NC(=NCc1ccccc1)NC(=O)c1nc(Cl)c(N)nc1N,inactive
8,O=C(NCC1CCCCN1)c1cc(OCC(F)(F)F)ccc1OCC(F)(F)F (stereo not given),inactive
9,OC(CN1CCN(c2cccc(Cl)c2)CC1)C(c1ccccc1)c1ccccc1 (stereo not given),inactive
10,CC(C)c1ccc2c(c1)c(SC(C)(C)C)c(CC(C)(C)C(=O)O)n2Cc1ccc(Cl)cc1,inactive
11,Cc1cc(O)c2c(c1)C(=O)c1cc(O)cc(O)c1C2=O,inactive
12,COc1cc2nc(N3CCN(C(=O)C4CCCO4)CC3)nc(N)c2cc1OC (stereo not given),inactive
13,CCN(CC)C(=S)SSC(=S)N(CC)CC,inactive
14,CC1(C)NC(=O)N(c2ccc([N+](=O)[O-])c(C(F)(F)F)c2)C1=O,inactive
15,O=Nc1c(-c2c(O)[nH]c3cc(Br)ccc23)[nH]c2ccccc12,inactive
16,O=c1c(O)c(-c2cc(O)c(O)c(O)c2)oc2cc(O)cc(O)c12,inactive
17,C[C@H](Cc1ccc(O)c(O)c1)[C@@H](C)Cc1ccc(O)c(O)c1,inactive
18,CC(=O)N1CCN(c2ccc(OC[C@H]3CO[C@](Cn4ccnc4)(c4ccc(Cl)cc4Cl)O3)cc2)CC1,inactive

row,Compound,outcome
1,O=C1NC(=O)C(c2ccccc2[N+](=O)[O-])=C1Nc1ccc(O)c(Cl)c1,inactive
2,C[C@@H](N)C1CCC(C(=O)Nc2ccncc2)CC1 (stereo not given in full),inactive
3,CNC[C@H](O)c1ccc(O)c(O)c1,inactive
4,O=C(c1ccccc1)c1ccc2n1CCC2C(=O)O (stereo not given),inactive
5,CN(C)CCCC1(c2ccc(F)cc2)OCc2cc(C#N)ccc21 (stereo not given),inactive
6,O=C(CCc1ccc(O)cc1)c1c(O)cc(O)cc1O,inactive
7,O=c1cc(N2CCOCC2)oc2c(-c3ccccc3)cccc12,inactive
8,O=C1c2c(O)cc(O)cc2OC(c2ccc(O)c(O)c2)C1O (stereo not given),inactive
9,COc1ccccc1N1CCN(CCN(C(=O)C2CCCCC2)c2ccccn2)CC1,inactive
10,Cc1c(OCC(F)(F)F)ccnc1CS(=O)c1nc2ccccc2[nH]1 (stereo not given),inactive
11,COc1ccc2cc([C@H](C)C(=O)O)ccc2c1,inactive
12,Oc1ccc(-c2nc(-c3ccc(F)cc3)c(-c3ccncc3)[nH]2)cc1,inactive
13,O=c1c(O)c(-c2ccc(O)cc2O)oc2cc(O)cc(O)c12,inactive
14,Nc1nc(OCc2ccccc2)c2[nH]cnc2n1,inactive
15,NNc1nncc2ccccc12,inactive
16,O=C(O)c1cccnc1Nc1cccc(C(F)(F)F)c1,inactive
17,O=C1c2ccccc2-c2n[nH]c3cccc1c23,inactive
